The values that follow come from PubChem BioAssay AID2551 (National Center for Advancing Translational Sciences (NCATS), 2010).

SMILES strings stand for the structures. Screen size: about 310,000 compounds; about 17,000 (5.5%) were called active. Roughly 11% stayed inconclusive and do not appear here. The call rests on the fitted dose curve; in most records, active means well fitted inhibition curve with a large enough effect; inconclusive means small, poorly fitted or top-dose-only effect, or effect the other way; inactive means no such curve, though single readings can be large or run the other way. Shown is part of a subset that was picked to be rich in actives.
On the % scale 0 is the no-effect control and ±100 the full control effect; potency means the concentration at half of the fitted maximal effect.

Nuclear receptor ROR-gamma (Mus musculus), sequence (P51450 whole entry, looked up, the tested form may be a part): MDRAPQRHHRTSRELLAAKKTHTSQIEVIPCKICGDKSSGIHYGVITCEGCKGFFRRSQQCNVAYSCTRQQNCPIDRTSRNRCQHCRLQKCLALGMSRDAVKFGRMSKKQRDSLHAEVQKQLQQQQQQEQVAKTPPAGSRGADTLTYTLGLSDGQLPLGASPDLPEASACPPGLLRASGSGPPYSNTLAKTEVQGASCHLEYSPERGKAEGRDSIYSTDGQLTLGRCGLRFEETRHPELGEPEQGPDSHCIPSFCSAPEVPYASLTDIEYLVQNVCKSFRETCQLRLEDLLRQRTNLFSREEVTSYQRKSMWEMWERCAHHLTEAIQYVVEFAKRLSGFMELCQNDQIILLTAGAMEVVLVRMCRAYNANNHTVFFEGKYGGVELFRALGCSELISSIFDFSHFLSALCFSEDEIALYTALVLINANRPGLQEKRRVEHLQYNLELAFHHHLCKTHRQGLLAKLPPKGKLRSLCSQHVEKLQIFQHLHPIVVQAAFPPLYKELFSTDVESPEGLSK

For this test, the target named is Nuclear receptor ROR-gamma (Mus musculus) (UniProt P51450). The experiment in a line: qHTS for inhibitors of ROR gamma transcriptional activity. Further: nearly all actives have a fitted effect of over 60% in size. To be noted: Drosophila S2 Gal4-RORgamma UAS-luciferase reporter, 20 h; series mostly up to 53.6 µM; activity change, negative = inhibition: at the top concentration. An outline of the steps:
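Drosophila S2 cells stably expressing Gal4-DBD/mouse RORγ fusion under metallothionein promoter plus UAS-luciferase; compound 1 h, then 700 uM CuSO4 induction for 20 h at ambient temperature; inhibition read as reduced luminescence.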
On the technique in general: Quantitative high-throughput screening tests each substance at several concentrations.
As for `O=C(NCc1ccccc1)C1CCN(C(=O)Cc2ccccc2)CC1`, the “activity change, negative = inhibition” value was 0.393% (inactive).

With `Cc1c(C)c(C)c(S(=O)(=O)N2CCC3(CC2)OCCO3)c(C)c1C`, the “activity change, negative = inhibition” value is -34.3% (inactive).

On to `Cc1cc(O)cc(O)c1C(=O)Cc1cnn(-c2ccccc2)c1`, for which the Potency is 0.199 µM (active).

On to `O=C(CN1CCCCCC1)Nc1ccc(Cl)cc1F`, for which the “activity change, negative = inhibition” value was -20.3% (inactive).

In the case of `Oc1ccccc1/C=N/n1c(-c2cccs2)n[nH]c1=S`, the Potency is 10 µM (active).

With `CCCCn1c(N)c(N(CCOC)C(=O)c2oc3ccc(OC)cc3c2C)c(=O)[nH]c1=O`, the “activity change, negative = inhibition” value was -16.9% (inactive).

`O=C(C/C(=N\NC(=O)c1ccccc1Br)C(F)(F)F)c1cccs1`: the Potency was 14.1 µM (active).

Turning to `COc1cc(C2C3=C(CCCC3=O)OC3=C2C(=O)CCC3)ccc1OCC(=O)Nc1ccccc1`, the “activity change, negative = inhibition” value is 3.03% (inactive).

With `COC(=O)c1ccc2ccccc2c1OC1OC(CO)C(O)C(O)C1NC(C)=O` (configuration not stated), the “activity change, negative = inhibition” value was -4.64% (inactive).

Take `COc1ccc(CNC(=O)c2c[nH]c3c(OC)cc(OC)cc3c2=O)cc1`: the “activity change, negative = inhibition” value is 8.69% (inactive).

With `CSc1ccc(CCNC(=O)CS(=O)(=O)Cc2nc(-c3ccccc3F)oc2C)cc1`, the “activity change, negative = inhibition” value is -13.9% (inactive).

`CCC(Cc1ccccc1)NS(=O)(=O)c1ccc2c(c1)NC(=O)CS2` (configuration not stated): the “activity change, negative = inhibition” value was 17.2% (inactive).

`COc1ccc(Cn2c(=S)[nH]c3cc(C(=O)NCCCN4CCOCC4)ccc3c2=O)cc1`: the “activity change, negative = inhibition” value is -17.8% (inactive).

Regarding `COc1ccc(C/C(C)=N/NC(=O)c2ccncc2)cc1`, the “activity change, negative = inhibition” value is -26.7% (inactive).

As to `Cc1nn(C)c(Cl)c1CN1CCC(Oc2ccc(C(=O)N3CCCC3)cc2)CC1`, the “activity change, negative = inhibition” value is -28% (inactive).

Consider `O=C1CCCCN1CCCC(=O)N1CCCC(Nc2ccc(F)cc2)C1` (configuration not stated), for which the “activity change, negative = inhibition” value is -0.309% (inactive).

With `CCOc1cccc(/C=C/c2ccc3ccccc3n2)c1OC(C)=O`, the Potency was 3.98 µM (active).

Turning to `Cn1cc(S(=O)(=O)Nc2ccc(Cl)cc2Cl)c(=O)n(C)c1=O`, the “activity change, negative = inhibition” value is -23.8% (inactive).

Consider `CC(C)=CCN1CCN(Cc2cc3ccccc3[nH]2)CC1CCO` (configuration not stated), for which the “activity change, negative = inhibition” value is 3.24% (inactive).

As to `CC1CCN(C(=O)/C(=C\c2ccccc2F)NC(=O)c2ccccc2)CC1`, the “activity change, negative = inhibition” value is -3.39% (inactive).

Consider `COc1ccc(CCNC(=O)c2nnc(CS(=O)(=O)c3ccccc3)o2)cc1OC`, for which the “activity change, negative = inhibition” value is -8.42% (inactive).

For `O=C(C[C@H]1C(=O)N(c2ccc(F)c(F)c2)C[C@@H]1Cc1ccccc1)Nc1ccccc1`, the “activity change, negative = inhibition” value was 44.7% (inactive).

Consider `CSCCC(NS(=O)(=O)c1ccc(C)cc1)C(=O)NCCc1c[nH]c2ccccc12` (configuration not stated), for which the Potency entry was “inactive”.

With `O=C(N/N=C/c1ccc2c(c1)OCO2)c1ccc(Cn2cc([N+](=O)[O-])cn2)o1`, the “activity change, negative = inhibition” value is 28.1% (inactive).

On to `CSCC[C@H](NC(=O)N1CCn2c1nc1ccccc12)C(=O)NCc1ccc2c(c1)OCO2`, for which the “activity change, negative = inhibition” value was 3.15% (inactive).

For the molecule `Cc1cc(-c2cccs2)nc(-n2cccc2)n1`, the “activity change, negative = inhibition” value is 0.7% (inactive).

For `COc1cc(C2C(C(=O)c3ccco3)=C(O)C(=O)N2c2cc(C)on2)ccc1OCc1ccccc1` (configuration not stated), the “activity change, negative = inhibition” value is 2.05% (inactive).

In the case of `COc1cccc(OC)c1C(=O)NC(=S)Nc1ccc(N2CCOCC2)c(Cl)c1`, the Potency was 8.91 µM (active).

Take `CCc1cc(C(N)=O)c(NC(=O)c2ccc(OC)cc2)s1`: the “activity change, negative = inhibition” value is 3.79% (inactive).

As to `COc1cc(Br)c(-c2sc(Nc3ccccc3)n[n+]2-c2ccccc2)cc1OC`, the Potency is 11.2 µM (active).

`O=c1c(-c2ccc(F)cc2)nc2cnc(N3CCNCC3)nc2n1Cc1cccs1`: the “activity change, negative = inhibition” value was -5.47% (inactive).

With `COc1ccc(CNC(=O)C(NS(=O)(=O)c2cccc3nsnc23)C(C)C)cc1` (configuration not stated), the “activity change, negative = inhibition” value is 5.6% (inactive).

Regarding `COc1ccc(C(=O)NC2CCN(C(=S)NCCc3ccccc3)CC2)cc1`, the “activity change, negative = inhibition” value is -2.05% (inactive).

For the molecule `CC(=O)N1CCN(c2ccccc2NC(=S)NC(=O)c2cc3ccccc3o2)CC1`, the Potency is 11.2 µM (active).

Take `O=S(=O)(c1ccc(Br)cc1)N1CCC(c2nc3ccccc3[nH]2)CC1`: the “activity change, negative = inhibition” value is 39.6% (inactive).

Consider `Cn1c(=O)oc2cc(S(=O)(=O)NCCC(=O)NCc3ccccc3Cl)ccc21`, for which the “activity change, negative = inhibition” value was 25.2% (inactive).

Regarding `COc1ccc(OC)c(-n2c(-c3ccn[nH]3)n[nH]c2=S)c1`, the “activity change, negative = inhibition” value was -4.51% (inactive).

Consider `COc1ccccc1N1CC(C(=O)Nc2nnc(SCC(=O)NC(C)C)s2)CC1=O` (configuration not stated), for which the “activity change, negative = inhibition” value is -15.7% (inactive).

Consider `Cc1ccc(N2C(=O)CN=C2Nc2nc(C)cc(C)n2)cc1`, for which the “activity change, negative = inhibition” value is -23.8% (inactive).

As for `OC(c1nc2ccc(F)cc2[nH]1)C(O)c1nc2ccc(F)cc2[nH]1` (configuration not stated), the “activity change, negative = inhibition” value is -2.57% (inactive).

As for `CNC(=O)C1CCN(S(=O)(=O)c2c(C)noc2/C=C/c2cccc(C)c2)CC1`, the “activity change, negative = inhibition” value was -5.56% (inactive).

On to `O=C(C1CC(=O)N(c2ccc(F)cc2)C1)N1CCN(c2ccccc2)CC1` (configuration not stated), for which the “activity change, negative = inhibition” value was 0.455% (inactive).

For the molecule `CCCCNC(=O)C(=O)c1ccccc1NC(C)=O`, the “activity change, negative = inhibition” value was 6.15% (inactive).

For the molecule `CC(=O)Nc1ccc(-c2csc(NC(=O)Nc3ccccc3)n2)cc1`, the “activity change, negative = inhibition” value was 30.4% (inactive).

On to `O=c1c(-c2cccc(Cl)c2)c[nH]n1-c1ccccc1`, for which the “activity change, negative = inhibition” value was 35.9% (inactive).

Take `c1ccc(-c2noc(-c3cccs3)n2)nc1`: the Potency was 1.26 µM (active).

For the molecule `COc1ccccc1C1CCN(C(=S)Nc2ccc(Br)cc2)CC1`, the Potency is 5.01 µM (active).

Regarding `Clc1ccc(-c2nc3ccccn3c2CN2CCSCC2)cc1`, the Potency was 12.6 µM (active).

Turning to `CCOC(=O)C1CCN(Cc2nnc(-c3cccc(Br)c3)o2)CC1`, the “activity change, negative = inhibition” value is -2.39% (inactive).

`Cc1nc2ccccc2c(=O)n1NC(=O)c1ccccc1`: the “activity change, negative = inhibition” value is -41% (inactive).

Regarding `COc1cccc(-c2nc3n(n2)C(c2ccccc2Cl)C(C(N)=O)=C(C)N3)c1` (configuration not stated), the “activity change, negative = inhibition” value was 10.2% (inactive).

Turning to `COC(=O)Cc1ccc(Oc2ncc(C(F)(F)F)cc2Cl)cc1`, the “activity change, negative = inhibition” value was -9.46% (inactive).
